Screening results (PubChem)
In the library only some 6.7% were active in any assay of this set; here they are far more common.
Pf Dd2 growth = P. falciparum Dd2 growth inhibitors, primary screen, SYBR Green fluorescence, single dose replicates; hit rate 2.3% among 94,000; 72 h; hits give low values; activity change, % at 10 µM; in the data active means activity change below about -80%; inconclusive means no clear call, values can overlap the other calls
C diff HTS = C. difficile growth inhibitors, primary screen, HTS. hit rate 0.25% among 86,000. Clostridium difficile clinical isolate growth, OD600, 24 h; hits give low values. growth activity, negative = inhibition, % at 16 µg/mL (by protocol);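 active means mean growth activity at or below -80% and every replicate also at or below -80%; inconclusive means mean at or below -80% but some replicate above -80%; inactive means mean growth activity above -80%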;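 further: 0% = DMSO wells and -100% = levofloxacin 16 µg/mL wells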
T cruzi growth-1 = T. cruzi intracellular proliferation inhibitors, primary screen, cell-based, beta-gal Tulahuen parasites, NIH3T3 host, luminescence; inhibition, % at 8.34 µM; hit rate 5.9% among 77,000; T. cruzi beta-gal in NIH3T3, GalScreen luminescence, 90 h;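 active means mean inhibition above about 93%, with at least 55% of replicates each passing it, limit read from the data, passing the limit was not always enough; inconclusive means only one of those two conditions holds; inactive means neither condition holds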
T cruzi growth-2 = T. cruzi intracellular proliferation inhibitors, confirmation, cell-based, NIH3T3 host, beta-gal parasite, luminescence, cherry-pick; shares compounds with T cruzi growth-1; T. cruzi beta-gal in NIH3T3, GalScreen luminescence, 90 h; inhibition, % at 8.35 µM; hit rate 72% among 5,600;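 active means mean replicate inhibition above about 95% and at least 55% of replicates individually reaching it, limit read from the data; inconclusive means only one of the two criteria is met; inactive means neither criterion is met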
T cruzi growth-3 = inhibitors of intracellular T. cruzi replication, confirmation, NIH3T3 host cells, beta-gal parasites, cherry-pick, set 2 | shares compounds with T cruzi growth-1 | inhibition, % at 2.09 µM | T. cruzi beta-gal in NIH3T3, GalScreen luminescence, 90 h | hit rate 21% among 5,600 | AID 651740, 2012;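 active means mean inhibition above about 95%, with at least 55% of replicates also reaching it, limit read from the data; inconclusive means meets just one of the two conditions; inactive means meets neither condition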;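 further: plate controls were neutral control median for no effect and positive control median for full effect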
NIH3T3 tox = cytotoxicity in mouse NIH/3T3 fibroblasts, confirmation, cytotoxicity control for T. cruzi proliferation inhibitor project, cell-based, cherry-pick, single point; shares compounds with T cruzi growth-1; NIH/3T3 viability, CellTiter-Glo ATP luminescence, 90 h; cytotoxicity (signal decrease), % at 8.35 µM; hit rate 14% among 5,600; AID 651742, 2012;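 active means mean signal decrease across replicates above about 35% based on untreated-well scatter, with enough replicates individually passing, limit read from the data; inconclusive means no rule stated though some were filed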;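 further: 0% = median of neutral control wells and 100% = median of positive control wells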
NIH3T3 tox 2 = NIH/3T3 fibroblast cytotoxicity, confirmation, cytotoxicity control, cell-based, cherry-pick, single point, set 2; shares compounds with T cruzi growth-1; NIH/3T3 viability, CellTiter-Glo ATP luminescence, 90 h; inhibition, % at 24.9 µM; hit rate 56% among 5,600; AID 651744, 2012;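 active means mean loss of cell viability signal at or above a set limit, and enough replicates individually reaching it; inconclusive means meets only the mean limit or only the replicate share; inactive means meets neither condition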;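 further: 0% = median of neutral control wells and 100% = median of positive control wells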
Starred values were filed as active, the others as inactive; ? = inconclusive; . = no result shown.

SMILES	Pf Dd2 growth	C diff HTS	T cruzi growth-1	T cruzi growth-2	T cruzi growth-3	NIH3T3 tox	NIH3T3 tox 2
Cc1ccc(-c2ccc3c(c2)O[C@@H](CN(C)Cc2ccccc2)[C@@H](C)CN([C@@H](C)CO)S3(=O)=O)cc1	-59.9	1.5	124.0*	95.6*	107.0*	22.3	103.7*
C[C@@H]1CN([C@H](C)CO)S(=O)(=O)c2ccc(-c3ccccc3)cc2O[C@H]1CN(C)C(=O)C1CC1	-1.9	-10.5	115.8	.	.	.	.
O=C(C[C@H]1CC[C@H](NC(=O)CN2CCOCC2)[C@@H](CO)O1)NC1CCCCC1	13.2	.	-42.3	.	.	.	.
C[C@H](CO)N1C[C@H](C)[C@@H](CN(C)C)OCCCC[C@H](C)Oc2ccc(NS(C)(=O)=O)cc2C1=O	34.7	-0.8	-8.5	.	.	.	.
C[C@@H]1CCCCO[C@H](CN(C)CC2CCCCC2)[C@H](C)CN([C@@H](C)CO)C(=O)c2cc(NC(=O)c3ccccc3)ccc2O1	-64.1	1.5	114.7	.	.	.	.
C[C@H](O)C#Cc1ccc([C@H]2[C@@H](CO)N3CCCCN(C(=O)c4cccc(F)c4)C[C@H]23)cc1	-18.0	5.1	55.6	.	.	.	.
O=S(=O)(NC[C@@H]1CC[C@@H]2[C@@H](CN2CC(c2ccccc2)c2ccccc2)O1)c1ccccc1F	-5.3	.	.	.	.	.	.
COc1ccc2c3c([nH]c2c1)[C@@H](CO)N(C(=O)c1cnccn1)CC31CN(C(=O)c2cnccn2)C1	4.4	-10.8	.	.	.	.	.
C[C@H]1CN([C@@H](C)CO)S(=O)(=O)c2ccc(-c3ccncc3)cc2O[C@@H]1CN(C)Cc1ccccn1	-54.7	-3.4	117.4*	102.9*	99.5*	33.1	85.5*
CN1c2ccc(-c3ccccc3F)cc2[C@@H]2[C@@H](CCN2C(=O)Nc2ccc(F)cc2)[C@@H]1CO	0.8	-10.2	107.0*	103.6*	101.4*	13.8	43.4*
COCC(=O)N1[C@H](C#N)[C@H](c2ccccc2-c2cccc(OC)c2)[C@H]1CO	18.2	92.9	.	.	.	.	.
C[C@@H]1CN([C@H](C)CO)C(=O)c2cccc(NC(=O)c3ccncc3)c2O[C@@H]1CN(C)CC1CC1	36.1	-1.0	-10.6	.	.	.	.
COc1ccccc1C#Cc1cnc2c(c1)C(=O)N([C@@H](C)CO)C[C@H](C)[C@@H](CN(C)C(=O)c1ccc3c(c1)OCO3)O2	-54.8	-3.4	.	.	.	.	.
C[C@@H]1CN([C@@H](C)CO)C(=O)c2cc(C#Cc3ccccc3F)cnc2O[C@H]1CN(C)S(=O)(=O)c1ccccc1	-26.7	-3.4	120.5*	109.6*	76.2	19.1	25.1*
Cc1ccc(S(=O)(=O)Nc2cccc3c2O[C@@H](CN(C)S(=O)(=O)c2cccs2)[C@H](C)CN([C@@H](C)CO)C3=O)cc1	-33.1	-2.2	9.4	.	.	.	.
Cc1ccc(-c2ccc3c(c2)O[C@@H](CN(C)Cc2ccccn2)[C@H](C)CN([C@@H](C)CO)S3(=O)=O)cc1	-61.7	1.6	119.0*	98.2*	82.0	64.1*	103.3*
COc1ccccc1S(=O)(=O)N[C@H]1CC[C@H](CCn2cc(C3CCCC3)nn2)O[C@H]1CO	-4.6	-1.9	.	.	.	.	.
C[C@@H]1CN([C@@H](C)CO)S(=O)(=O)c2ccc(C#Cc3ccc(F)cc3)cc2O[C@H]1CN(C)C(=O)NC1CCCCC1	-41.2	-1.1	83.7	.	.	.	.
CCc1cnc(N2[C@H](C#N)[C@H](c3ccc(C#Cc4ccccc4F)cc3)[C@H]2CO)s1	-52.7	3.9	99.9*	91.1	105.6*	-9.4	94.9*
